Most compounds without a hit are left out; they make up all but 2% or so of the library.
KCNH2 3.1 inh: qHTS for Inhibitors of KCHN2 3.1: Mutant qHTS. Potassium voltage-gated channel subfamily H member 2, brain isoform KCNH2 3.1 (human). U2OS KCNH2 3.1, thallium flux FluxOr; hits give low values. activity change, % (tested at about 1.8 µM). 340,000 tested, 0.95% active. AID 720553, 2013;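 active means maximum activity change below -70%; inconclusive means maximum activity change from -70% to -50%; inactive means maximum activity change above -50%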;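 further: thallium influx rate constant from kinetic fluorescence after stimulation buffer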
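U2OS cells transduced with KCNH2 3.1 mutant virus (1.77 x 10^8 /mL, 4 h), plated overnight at 37 C, loaded 45 min with FluxOr dye plus Red40 quencher. Thallium flux rate constant from kinetic reads after stimulation buffer, normalised to controls.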
CtBP-E1A inh: qHTS Assay for Inhibitors of the CtBP/E1A Interaction; activity change, % (no concentration beside the values); 340,000 tested, 0.49% active; AlphaScreen GST-E1A/His-CtBP binding, 1536-well; hits give low values; CtBP / adenovirus E1A interaction (AlphaScreen)
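Homogeneous bead-based format: GST-tagged E1A captured on glutathione donor beads, His-tagged CtBP on nickel acceptor beads; compounds precede bead addition by 2 h at 37 °C.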
Six1-Eya2 inh: qHTS Assay for Inhibitors of the Six1/Eya2 Interaction; AlphaScreen GST-Six1/His-Eya2 binding, biochemical; hits give low values; Homeobox protein SIX1 (Homo sapiens) + Protein phosphatase EYA2 (Homo sapiens), …; AID 651725, 2012; 360,000 tested, 0.56% active; activity change, % (concentration not given with the values)
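Six1/Eya2 binding was read as AlphaScreen signal after compounds were pinned into GST-Six1 plus His-tagged Eya2 (5X stock 250/500 nM) in pH 8.0 Tris/NaCl/TCEP buffer, beads added, then incubated 1 h, 37 C, dark.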
KDM4E inh: qHTS Assay for Inhibitors of Human Jumonji Domain Containing 2E (JMJD2E). Lysine-specific demethylase 4E (Homo sapiens), B2RXH2. JMJD2E catalytic domain, FDH-coupled NADH fluorescence (FDH is formaldehyde dehydrogenase). Potency, µM (series often up to 57.1 µM), without a hit: at the highest dose activity change, negative = inhibition, hits mostly inhibitors. 230,000 tested, 1.6% active. AID 2147, 2009; active means well fitted inhibition curve with a large enough effect, not every such curve was filed as active; inconclusive means small, poorly fitted or top-dose-only effect, or another doubt; inactive means no such curve, though single readings can be large or run the other way;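 further: potency means the concentration at half of the fitted maximal effect; 0% = wells with enzyme and -100% = buffer wells without enzyme; nearly all actives have a fitted effect of over 50% in size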
Target sequence (B2RXH2 1-337 limits assumed): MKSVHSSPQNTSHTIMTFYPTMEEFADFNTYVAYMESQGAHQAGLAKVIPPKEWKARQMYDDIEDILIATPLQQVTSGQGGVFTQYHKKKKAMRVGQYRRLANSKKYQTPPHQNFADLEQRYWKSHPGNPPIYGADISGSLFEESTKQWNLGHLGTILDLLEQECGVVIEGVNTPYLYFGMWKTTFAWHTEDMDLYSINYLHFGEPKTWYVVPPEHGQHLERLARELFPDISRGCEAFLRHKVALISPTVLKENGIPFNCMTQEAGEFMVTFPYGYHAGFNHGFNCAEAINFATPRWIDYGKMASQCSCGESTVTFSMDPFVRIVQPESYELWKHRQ
KCNH2 WT inh: qHTS for Inhibitors of KCHN2 3.1: Wildtype qHTS; Voltage-gated inwardly rectifying potassium channel KCNH2 (Homo sapiens), Q12809; U2OS, BacMam KCNH2, thallium flux FluxOr; hits give low values; activity change, % at 1.84 µM; 340,000 tested, 0.37% active; AID 720551, 2013;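 active means maximum activity change below -70%; inconclusive means maximum activity change between -70% and -50%; inactive means maximum activity change above -50%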
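U2OS cells were transduced with wild-type KCNH2 virus (2.03 x 10^8 / mL) for 4 h at room temperature, then cultured overnight at 37 C. Thallium flux was read with FluxOr dye. Rate constants were normalized to DMSO controls.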
Numbers without * were called inactive. Unless noted, no stated cut-off is given here; in the data, active means activity change below about -65%; inconclusive means mostly about -30% to -63%; inactive means weaker than that. Unless noted, on the % scale 0 is the no-effect control and ±100 the full control effect.

For NC12CN3CN(CN(C3)C1)C2 (tested in a mixture with another compound) the results were KCNH2 3.1 inh 6, CtBP-E1A inh 10, Six1-Eya2 inh -3, KDM4E inh 1% and KCNH2 WT inh -11.
`CCC1(CCCC(=O)c2ccc(F)cc2)C(=O)NC(=S)NC1=O` gave KCNH2 3.1 inh 0, CtBP-E1A inh -6, Six1-Eya2 inh 3, KDM4E inh 0% and KCNH2 WT inh -31.
`CCCCCC(=O)N[C@@H](c1ccccc1)[C@@H](O)C(=O)O[C@H]1C[C@@]2(O)[C@@H](OC(=O)c3ccccc3)C3[C@](C)(C(=O)[C@H](O)C(=C1C)C2(C)C)[C@@H](OC1OCC(O)C(O)C1O)C[C@H]1OC[C@@]31OC(C)=O` (stereo partly specified) gave KCNH2 3.1 inh 2, CtBP-E1A inh -22, Six1-Eya2 inh -90* and KCNH2 WT inh -2.
For OCCCc1ccc(O)c(O)c1 the results were KCNH2 3.1 inh 7, CtBP-E1A inh 0, Six1-Eya2 inh -4, KDM4E inh inconclusive and KCNH2 WT inh -2.
`Cn1c(=O)c2c(nc(N/N=C/c3c(O)n(-c4ccccc4)c(=S)[nH]c3=O)n2C)n(C)c1=O` gave KCNH2 3.1 inh 13, CtBP-E1A inh -84*, Six1-Eya2 inh -84*, KDM4E inh 25µM* and KCNH2 WT inh 13.
`CCCCn1c(O)c(/C=N/NC(=O)c2ccncc2)c(=O)[nH]c1=O` gave KCNH2 3.1 inh -3, CtBP-E1A inh inconclusive, Six1-Eya2 inh -27, KDM4E inh 8.9µM* and KCNH2 WT inh 3.
`COc1ccc(-c2cc(=NCCCCCC(=O)O)c3cc(C)ccc3o2)cc1` gave KCNH2 3.1 inh 1, CtBP-E1A inh -90*, Six1-Eya2 inh -83*, KDM4E inh inconclusive and KCNH2 WT inh 4.
For Cc1ccc(C(=O)n2c(N)nc3ccccc32)cc1 the results were CtBP-E1A inh 2, Six1-Eya2 inh 1, KDM4E inh 35µM* and KCNH2 WT inh 7.
Screening CC(C)c1ccc(-n2c(O)c(/C=N/NC(=O)c3ccccc3O)c(=O)[nH]c2=S)cc1 returned KCNH2 3.1 inh 13, CtBP-E1A inh inconclusive, Six1-Eya2 inh inconclusive, KDM4E inh inconclusive and KCNH2 WT inh -1.
Screening Cc1cc(N2C(=O)CC(N3CCC(n4c(=O)[nH]c5ccccc54)CC3)C2=O)no1 (stereo unspecified) returned KCNH2 3.1 inh 10, CtBP-E1A inh 3, Six1-Eya2 inh -6, KDM4E inh -5% and KCNH2 WT inh 2.

Screens (PubChem BioAssay)
